Assay results as given in PubChem BioAssay (EPA / NIEHS).
Inconclusive results are not listed. Calls of active or inactive are those of the source. Rule for the calls: active = hit-call score of the fitted dose curve at least 0.9, where 1 is the maximum; inconclusive = response in the unintended direction; inactive = score below 0.9.

Assays:
[1] = biological target: human Peroxisome Proliferator-activated Receptor alpha (PPARa), PPARA (gene 5465) (UniProt Q07869); assay: ATG_PPARa_TRANS: Attagene TRANS-FACTORIAL HepG2 Assay for human Peroxisome Proliferator-activated Receptor alpha (PPARa) (AID 2283001);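 for AC50: potency for gain of reporter signal over DMSO so agonist or activator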
How it was run: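 Transient HepG2 transfection, GAL4-UAS reporters, NR-Gal4 chimeras; 24 h compound exposure. Readout: reporter transcripts by RT-PCR, 6-FAM primer extension, HpaI digest, capillary electrophoresis. Positive direction vs DMSO baseline.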

[2] = biological target: Retinoic acid receptor alpha (Homo sapiens) (UniProt P10276); assay: ATG_RARa_TRANS: Attagene TRANS-FACTORIAL HepG2 Assay for human Retinoic Acid Receptor alpha (RARa) (AID 2283005)
How it was run: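 HepG2 transiently transfected with multiplex GAL4-UAS reporter units including a human RARa–GAL4 chimera; 24 h compound exposure. Reporter mRNA quantified by RT-PCR, 6-FAM labeling and capillary electrophoresis; gain of signal versus DMSO.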

[3] = biological target: Peroxisome proliferator-activated receptor gamma (Homo sapiens) (UniProt P37231); assay: ATG_PPARg_TRANS: Attagene TRANS-FACTORIAL HepG2 Assay for human Peroxisome Proliferator-activated Receptor-gamma (PPARg) (AID 2283007)
How it was run: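 Twenty-four hours after chemical dosing of transiently transfected HepG2 cells, isolated RNA was converted to cDNA, reporter sequences amplified and 6-FAM-labelled, then HpaI-digested and analysed by capillary electrophoresis. Signal increase against DMSO was fitted.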

[4] = biological target: human Retinoic Acid Receptor gamma (RARg), RARG (gene 5916) (UniProt P13631); assay: ATG_RARg_TRANS: Attagene TRANS-FACTORIAL HepG2 Assay for human Retinoic Acid Receptor gamma (RARg) (AID 2283009)
How it was run: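 Readout: reporter transcript levels via RT-PCR, 6-FAM primer-extension labelling, HpaI digestion and capillary electrophoresis. Cells: HepG2 carrying transfected RARg-GAL4 chimera plus UAS reporter set. Dosing 24 h; DMSO negative control.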

[5] = biological target: human RAR-related Orphan Receptor beta (RORb), RORB (gene 6096) (UniProt Q92753); assay: ATG_RORb_TRANS: Attagene TRANS-FACTORIAL HepG2 Assay for human RAR-related Orphan Receptor beta (RORb) (AID 2283010)
How it was run: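 HepG2, transient MRTU transfection (GAL4-UAS reporters, exogenous NR-Gal4 chimeras); 24 h compound exposure; total RNA → RT-PCR → 6-FAM primer extension → HpaI digest → CE fluorescence. Positive direction vs DMSO baseline.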

[6] = biological target: Retinoic acid receptor RXR-alpha (Homo sapiens) (UniProt P19793); assay: ATG_RXRa_TRANS: Attagene TRANS-FACTORIAL HepG2 Assay for human Retinoid X Receptor alpha (RXRa) (AID 2283012)
How it was run: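 Read-out: fluorescent reporter-transcript fragments quantified by capillary electrophoresis after RT-PCR. Transiently transfected HepG2 cells carrying GAL4-UAS reporters and NR-GAL4 chimeras were exposed to chemical for 24 h; activity scored as increase over DMSO.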

[7] = biological target: human Retinoid X Receptor beta (RXRb), RXRB (gene 6257) (UniProt P28702); assay: ATG_RXRb_TRANS: Attagene TRANS-FACTORIAL HepG2 Assay for human Retinoid X Receptor beta (RXRb) (AID 2283013)
How it was run: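 Read-out: reporter mRNA induction via RT-PCR plus capillary electrophoresis fluorescence, analysed as signal increase relative to DMSO. Cells were human HepG2, transiently transfected with GAL4-UAS reporter constructs and chimeric receptor-Gal4 fusions, dosed for 24 h.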

[8] = biological target: human Retinoic Acid Receptor beta (RARb), RARB (gene 5915) (UniProt P10826); assay: ATG_RARb_TRANS: Attagene TRANS-FACTORIAL HepG2 Assay for human Retinoic Acid Receptor beta (AID 2283004)
How it was run: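 HepG2 cells transiently transfected with multiplexed GAL4-UAS reporter units expressing chimeric NR–Gal4 fusions; 24 h compound exposure. Reporter mRNA quantified by RT-PCR, 6-FAM labelling, HpaI digestion and capillary electrophoresis; gain-of-signal fitted against DMSO baseline.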

[9] = biological target: Nuclear receptor subfamily 1 group I member 2 (Homo sapiens) (UniProt O75469); assay: ATG_PXR_TRANS: Attagene TRANS-FACTORIAL HepG2 Assay for human Pregnane X Receptor (PXR) (AID 2283008)
How it was run: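 HepG2 transfected (FuGene 6) with GAL4-UAS reporter units + PXR-Gal4 chimera; dosed 24 h. Total RNA → oligo(dT) RT → PCR → 6-FAM primer extension → HpaI cut → CE. Gain-of-signal vs DMSO.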

[10] = biological target: human Thyroid Receptor alpha (THRa1), THRA (gene 7067) (UniProt P10827); assay: ATG_THRa1_TRANS: Attagene TRANS-FACTORIAL HepG2 Assay for human Thyroid Receptor alpha (THRa1) (AID 2283014)
How it was run: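 HepG2 cells transiently transfected with multiplexed GAL4-UAS reporter units for exogenous chimeric THRa1-Gal4; reporter mRNA measured 24 h after dosing by RT-PCR, 6-FAM labelling, HpaI digestion and capillary electrophoresis. Gain-of-signal fitted versus DMSO baseline.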

[11] = biological target: human RAR-related Orphan Receptor gamma (RORg), RORC (gene 6097) (UniProt P51449); assay: ATG_RORg_TRANS: Attagene TRANS-FACTORIAL HepG2 Assay for human RAR-related Orphan Receptor gamma (RORg) (AID 2283011)
How it was run: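 Readout: reporter transcript induction (RT-PCR, fluorescent primer extension, capillary electrophoresis) after 24 h compound exposure of transiently transfected HepG2 cells carrying a RORg-Gal4 chimera and GAL4-UAS reporters; DMSO served as baseline, with increasing signal fitted.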

Measured: AC50

Nuclear receptor subfamily 1 group I member 2 (Homo sapiens), sequence (O75469 whole entry, looked up, the tested form may be a part): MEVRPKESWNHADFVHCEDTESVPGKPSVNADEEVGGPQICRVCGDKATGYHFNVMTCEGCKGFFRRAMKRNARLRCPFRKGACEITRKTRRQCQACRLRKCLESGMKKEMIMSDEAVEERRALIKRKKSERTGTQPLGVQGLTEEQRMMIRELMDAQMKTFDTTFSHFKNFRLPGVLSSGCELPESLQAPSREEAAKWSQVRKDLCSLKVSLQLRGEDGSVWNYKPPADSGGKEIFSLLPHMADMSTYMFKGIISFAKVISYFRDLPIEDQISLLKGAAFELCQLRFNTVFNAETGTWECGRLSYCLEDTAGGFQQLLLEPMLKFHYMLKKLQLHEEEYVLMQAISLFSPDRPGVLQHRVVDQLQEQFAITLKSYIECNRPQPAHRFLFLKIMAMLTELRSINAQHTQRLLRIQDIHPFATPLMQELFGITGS
Peroxisome proliferator-activated receptor gamma (Homo sapiens), sequence (P37231 whole entry, looked up): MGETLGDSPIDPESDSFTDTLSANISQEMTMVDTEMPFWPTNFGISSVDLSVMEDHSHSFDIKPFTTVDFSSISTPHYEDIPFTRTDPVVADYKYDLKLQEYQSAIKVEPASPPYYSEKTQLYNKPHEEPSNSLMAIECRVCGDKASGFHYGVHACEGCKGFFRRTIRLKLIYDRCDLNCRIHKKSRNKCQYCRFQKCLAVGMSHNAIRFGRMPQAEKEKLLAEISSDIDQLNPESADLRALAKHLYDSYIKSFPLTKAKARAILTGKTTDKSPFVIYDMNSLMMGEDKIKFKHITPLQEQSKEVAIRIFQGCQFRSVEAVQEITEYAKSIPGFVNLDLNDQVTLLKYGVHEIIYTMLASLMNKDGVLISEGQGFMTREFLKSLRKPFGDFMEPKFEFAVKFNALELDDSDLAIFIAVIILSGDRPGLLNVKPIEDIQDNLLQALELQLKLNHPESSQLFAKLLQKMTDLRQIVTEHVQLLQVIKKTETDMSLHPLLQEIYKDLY
human Retinoid X Receptor beta (RXRb), RXRB (gene 6257), sequence (P28702 whole entry, looked up, the tested form may be a part): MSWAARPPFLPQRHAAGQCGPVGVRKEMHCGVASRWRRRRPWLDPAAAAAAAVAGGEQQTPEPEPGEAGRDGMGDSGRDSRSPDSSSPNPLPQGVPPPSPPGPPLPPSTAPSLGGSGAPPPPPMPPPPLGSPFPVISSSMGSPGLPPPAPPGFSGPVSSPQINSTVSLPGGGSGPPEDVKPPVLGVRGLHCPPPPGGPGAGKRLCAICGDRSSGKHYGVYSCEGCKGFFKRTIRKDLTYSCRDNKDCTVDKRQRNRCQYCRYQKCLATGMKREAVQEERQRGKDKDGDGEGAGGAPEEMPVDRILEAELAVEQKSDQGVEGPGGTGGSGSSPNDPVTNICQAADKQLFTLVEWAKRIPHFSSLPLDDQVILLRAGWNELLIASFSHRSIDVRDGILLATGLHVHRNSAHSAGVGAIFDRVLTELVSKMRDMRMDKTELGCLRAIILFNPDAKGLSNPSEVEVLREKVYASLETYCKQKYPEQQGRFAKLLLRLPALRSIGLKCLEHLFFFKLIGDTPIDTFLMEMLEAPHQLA
human Thyroid Receptor alpha (THRa1), THRA (gene 7067), sequence (P10827 whole entry, looked up, the tested form may be a part): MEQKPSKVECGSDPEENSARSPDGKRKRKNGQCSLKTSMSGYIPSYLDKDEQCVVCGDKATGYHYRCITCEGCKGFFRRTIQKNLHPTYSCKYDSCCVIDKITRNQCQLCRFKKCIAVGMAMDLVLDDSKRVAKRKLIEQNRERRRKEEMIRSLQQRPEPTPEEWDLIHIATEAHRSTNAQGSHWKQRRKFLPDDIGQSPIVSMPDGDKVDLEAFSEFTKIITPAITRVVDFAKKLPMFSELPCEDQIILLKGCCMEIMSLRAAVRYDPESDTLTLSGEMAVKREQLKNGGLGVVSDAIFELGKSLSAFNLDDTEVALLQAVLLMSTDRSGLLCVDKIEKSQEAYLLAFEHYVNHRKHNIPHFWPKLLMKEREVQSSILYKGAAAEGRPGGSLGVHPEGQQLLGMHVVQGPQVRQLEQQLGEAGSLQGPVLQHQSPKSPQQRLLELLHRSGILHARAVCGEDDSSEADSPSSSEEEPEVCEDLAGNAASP
human RAR-related Orphan Receptor beta (RORb), RORB (gene 6096), sequence (Q92753 whole entry, looked up, the tested form may be a part): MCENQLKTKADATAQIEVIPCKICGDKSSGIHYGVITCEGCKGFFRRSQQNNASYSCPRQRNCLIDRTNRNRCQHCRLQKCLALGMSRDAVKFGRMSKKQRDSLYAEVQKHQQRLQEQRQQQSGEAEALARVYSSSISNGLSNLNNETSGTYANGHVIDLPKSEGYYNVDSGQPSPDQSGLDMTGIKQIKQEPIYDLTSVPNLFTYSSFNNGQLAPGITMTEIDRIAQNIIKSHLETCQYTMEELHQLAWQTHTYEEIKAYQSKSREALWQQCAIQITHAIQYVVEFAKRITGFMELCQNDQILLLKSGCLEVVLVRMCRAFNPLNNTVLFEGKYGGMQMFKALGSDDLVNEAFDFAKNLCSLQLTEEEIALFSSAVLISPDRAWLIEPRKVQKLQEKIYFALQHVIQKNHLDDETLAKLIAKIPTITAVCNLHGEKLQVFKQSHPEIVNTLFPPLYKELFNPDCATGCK
human Retinoic Acid Receptor beta (RARb), RARB (gene 5915), sequence (P10826 whole entry, looked up, the tested form may be a part): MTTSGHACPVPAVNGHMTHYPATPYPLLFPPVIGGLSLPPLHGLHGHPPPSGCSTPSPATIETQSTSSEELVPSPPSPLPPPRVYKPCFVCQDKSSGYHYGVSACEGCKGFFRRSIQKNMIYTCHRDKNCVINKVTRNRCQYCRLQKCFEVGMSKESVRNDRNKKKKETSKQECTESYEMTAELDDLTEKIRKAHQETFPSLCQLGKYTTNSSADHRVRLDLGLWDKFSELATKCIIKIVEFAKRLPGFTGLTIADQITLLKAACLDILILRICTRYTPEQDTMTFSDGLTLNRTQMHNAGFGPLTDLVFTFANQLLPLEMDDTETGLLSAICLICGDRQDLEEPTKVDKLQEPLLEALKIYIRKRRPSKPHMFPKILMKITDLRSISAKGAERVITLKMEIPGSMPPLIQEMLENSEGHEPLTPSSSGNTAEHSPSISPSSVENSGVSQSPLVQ
human Peroxisome Proliferator-activated Receptor alpha (PPARa), PPARA (gene 5465), sequence (Q07869 whole entry, looked up, the tested form may be a part): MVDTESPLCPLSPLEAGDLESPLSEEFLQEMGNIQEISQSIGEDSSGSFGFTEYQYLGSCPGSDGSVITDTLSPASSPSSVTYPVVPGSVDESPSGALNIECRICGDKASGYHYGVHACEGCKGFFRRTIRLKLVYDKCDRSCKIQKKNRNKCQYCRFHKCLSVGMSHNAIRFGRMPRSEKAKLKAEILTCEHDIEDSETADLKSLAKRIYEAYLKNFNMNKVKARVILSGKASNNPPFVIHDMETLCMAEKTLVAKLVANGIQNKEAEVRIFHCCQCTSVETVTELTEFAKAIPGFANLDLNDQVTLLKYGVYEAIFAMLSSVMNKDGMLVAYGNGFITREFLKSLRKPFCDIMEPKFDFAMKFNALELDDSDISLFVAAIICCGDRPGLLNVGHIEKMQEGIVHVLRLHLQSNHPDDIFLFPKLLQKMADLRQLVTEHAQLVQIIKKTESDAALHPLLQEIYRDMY
human RAR-related Orphan Receptor gamma (RORg), RORC (gene 6097), sequence (P51449 whole entry, looked up, the tested form may be a part): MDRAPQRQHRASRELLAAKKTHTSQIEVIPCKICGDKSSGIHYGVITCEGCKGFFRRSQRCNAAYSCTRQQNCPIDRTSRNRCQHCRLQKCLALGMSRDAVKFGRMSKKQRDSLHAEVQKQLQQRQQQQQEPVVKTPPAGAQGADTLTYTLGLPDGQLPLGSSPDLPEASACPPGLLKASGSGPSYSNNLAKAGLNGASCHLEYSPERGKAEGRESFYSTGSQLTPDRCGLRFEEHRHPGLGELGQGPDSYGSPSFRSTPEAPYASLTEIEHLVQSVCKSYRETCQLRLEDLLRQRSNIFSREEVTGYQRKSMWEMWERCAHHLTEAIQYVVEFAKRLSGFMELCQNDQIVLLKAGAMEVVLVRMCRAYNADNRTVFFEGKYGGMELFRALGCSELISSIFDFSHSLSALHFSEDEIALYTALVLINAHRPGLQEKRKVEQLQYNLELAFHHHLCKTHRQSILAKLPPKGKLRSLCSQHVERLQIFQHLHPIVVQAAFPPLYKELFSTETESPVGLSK
Retinoic acid receptor alpha (Homo sapiens), sequence (P10276 whole entry, looked up, the tested form may be a part): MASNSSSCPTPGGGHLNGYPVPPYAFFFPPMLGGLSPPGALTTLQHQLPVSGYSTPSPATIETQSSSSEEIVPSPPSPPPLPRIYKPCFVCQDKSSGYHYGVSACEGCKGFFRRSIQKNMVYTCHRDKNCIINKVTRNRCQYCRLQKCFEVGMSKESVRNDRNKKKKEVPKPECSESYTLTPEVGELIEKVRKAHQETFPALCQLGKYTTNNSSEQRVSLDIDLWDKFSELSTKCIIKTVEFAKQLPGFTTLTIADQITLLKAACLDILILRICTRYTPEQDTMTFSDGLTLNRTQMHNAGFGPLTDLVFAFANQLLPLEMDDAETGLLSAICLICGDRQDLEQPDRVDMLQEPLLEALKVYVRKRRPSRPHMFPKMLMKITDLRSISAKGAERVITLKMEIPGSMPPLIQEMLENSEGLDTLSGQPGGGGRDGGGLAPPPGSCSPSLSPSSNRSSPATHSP
human Retinoic Acid Receptor gamma (RARg), RARG (gene 5916), sequence (P13631 whole entry, looked up, the tested form may be a part): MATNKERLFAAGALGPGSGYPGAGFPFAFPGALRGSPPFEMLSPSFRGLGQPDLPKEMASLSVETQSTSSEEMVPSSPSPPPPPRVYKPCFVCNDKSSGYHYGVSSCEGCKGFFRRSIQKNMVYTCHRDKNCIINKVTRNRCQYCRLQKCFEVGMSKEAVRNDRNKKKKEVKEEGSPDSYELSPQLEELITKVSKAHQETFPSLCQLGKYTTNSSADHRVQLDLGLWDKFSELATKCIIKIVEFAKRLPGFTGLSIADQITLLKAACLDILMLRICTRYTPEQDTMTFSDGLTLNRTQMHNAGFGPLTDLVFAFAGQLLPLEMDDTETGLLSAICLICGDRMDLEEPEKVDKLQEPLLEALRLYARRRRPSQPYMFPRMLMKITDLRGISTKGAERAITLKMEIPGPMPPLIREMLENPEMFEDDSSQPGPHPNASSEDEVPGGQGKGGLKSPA

CC1C(C)(C)C2=C(C(=O)CCC2)C1(C)C (stereo unspecified)
active: [7] 87.6 µM
inactive: [1] | [2] | [3] | [4] | [5] | [6]

CC(=O)CCC1=C(C)CCCC1(C)C
inactive: [1] | [8] | [3] | [4] | [6]
active: [9] 6.98 µM | [7] 19.6 µM

C=CCNCC=C
inactive: [1] | [3] | [9] | [5] | [6] | [10]

CCCCCCCC(=O)OCC
inactive: [1] | [3] | [9] | [4] | [6] | [7]

CCCCCCCCCCCCCC(=O)OC(C)C
not listed: [5] | [8]
inactive: all other assays above

CN(C)Cc1cc(CN(C)C)c(O)c(CN(C)C)c1
inactive: [1] | [8] | [3] | [9] | [10]

CCC(C)N (stereo unspecified)
inactive: [1] | [8] | [3] | [7]

[Cl][Sc]([Cl])[Cl]
inactive: [1] | [2] | [9] | [4] | [11]

CN(C)c1ccc2nc3ccc(=[N+](C)C)cc-3sc2c1
active: [3] 12.1 µM | [9] 10.3 µM
not listed: [7] | [8] | [11]
inactive: all other assays above

CCCc1ccc(O)c(OC)c1
active: [3] 57.2 µM
not listed: [2] | [8] | [10]
inactive: all other assays above

CC(=O)OCC=C(C)C
inactive: [1] | [2] | [3] | [9] | [6] | [7]

C=CC(=O)OCCCCCCCCCC
active: [3] 3.15 µM
not listed: [2] | [4] | [8]
inactive: all other assays above

CC(=O)c1ccc(S(=O)(=O)NC(=O)NC2CCCCC2)cc1
inactive: [1] | [2] | [3] | [9] | [4] | [5]

CC(=O)c1ccccc1O
inactive: [1] | [3] | [9] | [5] | [6] | [7]

Oc1ccc(-c2ccccc2)c(Cl)c1
inactive: [9] | [4] | [10]
active: [1] 41.1 µM | [3] 39.9 µM

C=C[Si](OCCOC)(OCCOC)OCCOC
inactive: [1] | [8] | [9] | [6] | [10]

CC(=O)C(C)C
not listed: [7] | [8] | [10] | [11]
inactive: all other assays above

Cc1ccc2c(c1)CCCN2
not listed: [2] | [4] | [10] | [11]
inactive: all other assays above

CCc1cccc(C)c1N
not listed: [5] | [8] | [10]
inactive: all other assays above

Cc1c(C(=O)c2c[nH]n(C)c2=O)ccc(S(C)(=O)=O)c1C1=NOCC1
inactive: [1] | [2] | [9] | [5]

CC(C)CCOCc1ccccc1
inactive: [1] | [3] | [9] | [11] | [7]

Nc1ccc(C(=O)OCCCOC(=O)c2ccc(N)cc2)cc1
inactive: [1]
active: [3] 33.4 µM

CC1OC(=O)C(C)OC1=O (stereo unspecified)
inactive: [1] | [3] | [9] | [5]

COC(=O)CC(C)CCC=C(C)C (stereo unspecified)
inactive: [1] | [3] | [9] | [5] | [6] | [7]

O=S(=O)(O)c1ccc(N=Nc2c(O)ccc3ccccc23)cc1
not listed: [5] | [8] | [9] | [10]
inactive: all other assays above
